# Sampled rows, rich in hits. Any-hit rate of the full collection: about 2.5%.
# Cruzain Triton: inhibitors of Trypanosoma cruzi cruzain with detergent; P25779; purified cruzain, Z-FR-AMC fluorescence, 0.01% Triton; Potency, µM, for the others: max response, negative = inhibition, most hits filed as inhibitors; actives 0.43% (n = 200,000); AID 1478;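 further: plate controls were neutral wells for no effect and buffer without enzyme for full effect; nearly all actives have a fitted effect of over 40% in size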
# Target sequence (P25779 123-467 limits assumed): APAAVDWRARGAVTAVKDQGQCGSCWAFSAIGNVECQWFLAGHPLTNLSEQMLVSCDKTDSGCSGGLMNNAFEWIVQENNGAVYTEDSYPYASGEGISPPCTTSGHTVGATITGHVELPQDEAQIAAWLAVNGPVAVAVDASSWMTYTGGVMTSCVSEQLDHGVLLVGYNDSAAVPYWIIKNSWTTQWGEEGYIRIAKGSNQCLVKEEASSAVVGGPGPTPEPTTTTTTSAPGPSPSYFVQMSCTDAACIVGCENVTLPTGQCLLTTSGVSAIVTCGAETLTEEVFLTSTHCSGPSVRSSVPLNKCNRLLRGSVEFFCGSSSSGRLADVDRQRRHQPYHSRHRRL
#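 Detergent-containing arm of a paired screen for aggregation-based inhibition: 0.01% Triton X-100 present. Cruzain at 1.5 nM cleaved 2 uM Z-FR-AMC at pH 5.5 with 5 mM DTT; AMC fluorescence gain over 60 s measured activity.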
# Cruzain noTriton: blocks cruzain activity in detergent-free assay; P25779; purified cruzain, Z-FR-AMC fluorescence, no detergent; Potency, µM, without a hit: max response, negative = inhibition, usual class: inhibitors; actives 2.3% (n = 200,000); AID 1476;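 further: plate controls were enzyme without inhibitor for no effect and buffer without enzyme for full effect; nearly all actives have a fitted effect of over 40% in size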
#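 Detergent-free condition (0.00005% Triton X-100) in acetate buffer pH 5.5 with DTT. 1.5 nM enzyme and compound were pre-mixed 15 min, then 2 uM Z-FR-AMC substrate added; reaction progress from fluorescence change between first and third reads (60 s).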
# An asterisk follows results filed as active; ? = inconclusive; ! = a repeat was not active. The call rests on the fitted dose curve; in most records, active means well fitted curve in the direction sought with a large enough effect; inconclusive means small, poorly fitted or top-dose-only effect, or another doubt; inactive means no such curve, though single readings can be large; an effect the other way counts as inactive or inconclusive. Potency means the concentration at half of the fitted maximal effect.
SMILES,Cruzain Triton,Cruzain noTriton
Cc1ccc(-c2cc(C(=O)N3CCCc4ccccc43)c3ccccc3n2)cc1,-2.2%,31.6µM*
COc1ccc(C2Nc3ccccc3C(=O)N2Cc2ccco2)cc1COc1ccc(NC(C)=O)cc1 (stereo unspecified),-12.2%,?
Cc1ccc(C2CC(=O)N3CN(Cc4ccco4)CSC3=C2C#N)cc1 (stereo unspecified),-2.5%,-5.4%
COC(=O)c1ccc2c(=O)[nH]c(CN3c4ccccc4CC3C)nc2c1 (stereo unspecified),-1.9%,?
Cc1ccc(C)c(NC(=O)CSc2cn(CC(=O)N3CCCCC3)c3ccccc23)c1,1.1%,-2.7%
CSCC[C@H](NC(=O)OCc1ccccc1)C(=O)O,-1.5%,-0.6%
CCc1ccc(-n2nc3ccc(NC(=O)c4ccc(C#N)cc4F)cc3n2)cc1,0.8%,-0.5%
CCC(CC)C(=O)Nc1nc(-c2ccc3c(c2)CCN3C(=O)C2CC2)c(C)s1,-7.3%,-2.2%
C[C@H](CCC(=O)NN)[C@@H]1CC[C@@H]2[C@H]3CC[C@H]4C[C@@H](O)CC[C@@]4(C)[C@@H]3CC[C@]21C,3.0%,?
O=C(Nc1nc(-c2cccnc2)cs1)c1ccc(S(=O)(=O)N2CCOCC2)cc1,7.1%,-3.0%
Cc1cc(C)c(S(=O)(=O)NCC(c2cccs2)S(=O)(=O)c2ccccc2)c(C)c1 (stereo unspecified),2.6%,16.6%
O=C(Nc1ccccc1C(=O)OCC(=O)N1CCc2ccccc2C1)c1ccco1,-5.4%,12.6µM*
CCOC(=O)c1c(C)oc2nc(C)nc(NCCCN3CCN(c4cccc(C)c4)C(C)C3)c12 (stereo unspecified),0.0%,-1.6%
Cc1ccccc1NC(=O)Cc1nnc(SCC(=O)c2ccc(Br)cc2)n1C,3.0%,-7.2%
Cc1ccc2nc(SCc3nnc(-c4ccccc4Br)o3)[nH]c2c1,-29.9%,20µM*
CCCN(Cc1cccs1)C(=O)Nc1cc(C)cc(C)c1,-9.2%,-9.7%
COC(=O)c1ccc2c(=O)n(CCc3ccc(S(N)(=O)=O)cc3)c(SCC(=O)C(C)(C)C)nc2c1,-0.8%,15.7%
O=S1(=O)c2ccccc2N(Cc2ccc(Cl)cc2)c2ccccc21,-1.8%,21.1%
COc1cc(CCNC(=O)c2ccc3c(c2)c(C)c(C)n3Cc2cccc(C)c2)cc(OC)c1OC,-1.0%,-7.6%
CCc1cccc(-n2c(=O)c3cccnc3n2CC(=O)NCc2ccccc2)c1,-12.6%,11.1%
O=C(NCCc1ccccc1)c1ccc2c(c1)N(Cc1ccc(F)cc1)C(=O)CS2,1.1%,-12.6%
O=C(NC(=S)Nc1nc2c(ccc3ccccc32)s1)c1cccs1,-0.8%,20µM*
Cc1ccc(CN2CCSc3ccc(C(=O)NCC(C)c4ccccc4)cc32)cc1 (stereo unspecified),-6.0%,-9.2%
COc1ccc2c3c([nH]c2c1)C(C)=NCC3,-3.3%,10µM*!
CCOc1ccc(NC(=O)COC(=O)c2ccc3c(c2)C(=O)N(CCc2ccccc2)C3=O)cc1,-2.6%,?
SMILES,Cruzain Triton,Cruzain noTriton
CC(C)(C)OC(=O)N[C@@H](Cc1ccccc1)c1nnc(S(=O)(=O)Cc2cccc(F)c2)o1,12.6µM*,20µM*
O=C(c1cc(-c2cccnc2)nc2ccccc12)N1CCCc2ccccc21,-9.5%,-9.4%
Cc1cc(C)cc(OCC(=O)NCC(c2ccc(Cl)cc2)N2CCCCC2)c1 (stereo unspecified),-0.7%,-0.2%
COC(=O)c1c(NC(=O)CSc2nc3ccccc3c(=O)n2Cc2ccco2)sc(C)c1C,-1.9%,25.1µM*
Cc1ccc(Cc2cnc(NC(=O)c3ccco3)s2)cc1,-0.8%,-9.1%
CC(C)c1ccc(NS(=O)(=O)c2ccc3[nH]cc(C(=O)NCCc4ccccc4)c(=O)c3c2)cc1,1.5%,6.7%
Cc1ccc2nc(SCc3nc(-c4ccccc4C)no3)[nH]c2c1,-24.3%,-6.9%
O=C(Nc1ccc(SC(F)F)cc1)c1cc(-c2ccc3c(c2)OCCO3)on1,0.1%,7.94µM*
Cc1ccc(NC(=O)COC(=O)c2ccc3c(c2)C(=O)N(CCc2ccccc2)C3=O)c(C)c1,-1.5%,25.1µM*
COC(=O)c1c(NC(=O)CSc2ncnc3c2cnn3-c2ccccc2Cl)sc2c1CCCC2,-6.3%,3.16µM*
CCCCNC(=O)c1nn(-c2ccc(C)cc2)c(=O)c2c1c1ccccc1n2C,-0.7%,9.9%
COc1ccc(-n2c(SCc3nc(-c4ccc(C)cc4)no3)nnc2-c2ccccc2)cc1,-6.4%,?
NCC(=O)N[C@H](CO)C(=O)O,-0.8%,11.6%
O=C(Cn1c(=O)n(Cc2nc(-c3ccccc3)no2)c(=O)c2ccccc21)Nc1cccc(C(F)(F)F)c1,-3.8%,?
CN(C)c1ccc(N=Cc2nc(-c3ccccc3)oc2OC(=O)c2cccc(Br)c2)cc1,-21.4%,25.1µM*
CN(C)c1ccc(/C=C/C(O)=C2/C(=O)N(C)C3(C)CC2c2ccccc2O3)cc1 (stereo unspecified),-9.4%,20µM*
CC(=O)c1sc(N/N=C\c2cccc(Br)c2)nc1C,12.6µM*,0.199µM*
CC1(C)CC2CC(C)(CN2C(=O)COC(=O)CNC(=O)c2ccc(Cl)c(Cl)c2)C1 (stereo unspecified),7.94µM*,7.94µM*
CCOC(=O)c1cc(-c2ccccc2)n(CCCC(=O)Nc2cc(C)ccc2OC)c1C,-6.0%,4.4%
CC1=C(C(=O)OCc2ccc3c(c2)OCO3)C(c2ccccc2)NC(=O)N1 (stereo unspecified),-3.8%,-5.7%

# From PubChem BioAssay
